Rows were chosen to be rich in hits. Some 3.5% of all compounds tested hit in one or more screens of this group.
TEAD-YAP inh: TEAD-YAP interaction inhibition, primary screen, TEAD-YAP interaction inhibitor project, luminescence, HEK-TIYL cells. TEAD-Gal4/YAP UAS-luciferase luminescence. inhibition, % at 9.12 µM. actives 1.4% (n = 640,000). AID 1259422, 2018; in the data active = inhibition above about 32%
GPR151 ag: activators of human GPR151, primary screen, cell-based, PathHunter beta-arrestin, luminescence | activation, % at 11.2 µM | actives 1% (n = 650,000) | G-protein coupled receptor 151 (Homo sapiens), Q8TDV0 | AID 1508602, 2020 | PathHunter beta-arrestin GPR151 cells; in the data active = activation above about 4.9%
MITF inh: MITF inhibitors, primary screen, biochemical, AlphaScreen, human; Microphthalmia-associated transcription factor (Homo sapiens), O75030; AlphaScreen MITF homodimerization, bead proximity signal; inhibition, % at 2.6 µM; actives 0.91% (n = 650,000); AID 1259374, 2018; in the data active = inhibition above about 50%
Target sequence (O75030 whole entry, looked up): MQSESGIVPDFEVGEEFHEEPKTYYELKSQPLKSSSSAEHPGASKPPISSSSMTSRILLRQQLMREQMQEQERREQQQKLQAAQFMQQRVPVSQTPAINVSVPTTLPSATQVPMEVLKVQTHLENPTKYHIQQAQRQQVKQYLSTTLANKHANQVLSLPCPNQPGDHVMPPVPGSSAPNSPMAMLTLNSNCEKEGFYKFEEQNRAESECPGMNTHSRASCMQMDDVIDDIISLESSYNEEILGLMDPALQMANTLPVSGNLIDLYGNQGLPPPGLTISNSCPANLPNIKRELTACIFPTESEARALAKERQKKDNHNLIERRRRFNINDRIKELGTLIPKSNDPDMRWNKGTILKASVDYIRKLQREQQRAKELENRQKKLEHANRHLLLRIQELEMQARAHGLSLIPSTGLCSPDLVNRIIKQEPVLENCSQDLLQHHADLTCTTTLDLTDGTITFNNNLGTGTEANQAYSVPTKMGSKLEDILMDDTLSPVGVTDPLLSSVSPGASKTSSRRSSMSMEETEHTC
FBW7 act: FBW7 E3 ligase activators, primary screen, biochemical, AlphaScreen, human. AID 1259310, 2017. normalized activity (activation), % at 26.1 µM. actives 0.13% (n = 650,000). AlphaScreen FBW7–phospho-cyclin E peptide binding, activator screen; in the data active = normalized activity above about 1.9%;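 note: purified mutant Fbw7 with reduced substrate affinity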
Of the large screens only hits and unclear results are named; the others gave an inactive call.

Cc1cc(C)n(CCn2ncc3cccn3c2=O)n1	none
COc1ccc(S(=O)(=O)N2c3cc(C)ccc3C(C)=CC2(C)C)cc1	TEAD-YAP inh 62.8
Cc1cccc(-c2nc3sc4c(c3c(=O)o2)CCCCC4)c1	none
O=C(c1ccc(-c2nc3ccccc3s2)s1)N1CCCC1	TEAD-YAP inh 89
CCCCNc1nc2cc(OC)c(OC)cc2c2nc(-c3cccnc3)nn12	none
O=C(Cc1ccccc1)Nc1cccc(C(=O)OCC(=O)c2ccc([N+](=O)[O-])cc2)c1	none
Oc1ccc(C=Nc2cccc3cnccc23)c(O)c1O	MITF inh 61
O=C(CCl)N(Cc1ccccc1)C1CCS(=O)(=O)C1 (configuration not stated)	TEAD-YAP inh 56
O=C(O)c1ccc(N/N=C/c2c(F)cccc2Cl)cc1	TEAD-YAP inh 36
COc1cccc(/C(C)=N/NC(=O)c2cc(-c3ccncc3)nc3ccccc23)c1	TEAD-YAP inh 49
CC(C)c1cc(C(=O)Nc2ccc(Cl)cn2)nn1-c1nc2ccccc2s1	TEAD-YAP inh 46
COc1ccc(-c2nc(Nc3ccccc3OC)sc2CC(=O)O)cc1	TEAD-YAP inh 51
COc1ccc(N2C(=O)/C(=C\c3ccc([N+](=O)[O-])s3)C(=O)NC2=S)cc1	MITF inh 59
CCc1ccc(/C=C/c2c([N+](=O)[O-])c(=O)n(C)c(=O)n2C)cc1	TEAD-YAP inh 44.3
Cn1cnnc1-c1ccc(Nc2ncc(F)c(-c3ccccc3)n2)cc1	TEAD-YAP inh 41
O=C(NNc1ccc([N+](=O)[O-])cc1S(=O)(=O)N1CCOCC1)NC1CCCCC1	none
O=C(COc1ccccc1Br)Nc1nccs1	TEAD-YAP inh 75.0
CCN(CCO)C(=O)CC1(c2ccccc2)CC(=O)N(CCc2ccccn2)C1=O (configuration not stated)	none
N[C@H]1CC[C@@H](C(=O)Nc2ccc3cnccc3c2)C1	TEAD-YAP inh 36.3
Cc1ccc(C(=O)Nc2ncc3c(n2)CC(c2ccccc2)CC3=O)cc1 (configuration not stated)	none
Cc1cccc(NC(=O)Oc2ccc(C(C)(C)c3ccc(OC(=O)Nc4cccc(C)c4)cc3)cc2)c1	none
CC(C)N(CCNc1nc(Nc2nc3ccccc3n2C)nc2c1ncn2C(C)C)C(C)C	TEAD-YAP inh 42.9
CCC(C)Nc1c(-c2ccc(C)c(C)c2)c(=O)c1=O (configuration not stated)	TEAD-YAP inh 52
COc1ccc(-c2cn3cc(-c4ccccc4)nc3n2C)cc1	TEAD-YAP inh 97
Cc1ccc2nc(-c3ccc([N+](=O)[O-])cc3)cn2c1	none
COCC(=O)N1CCC[C@H]1Cn1nc(-c2ccc(F)cc2)ccc1=O	none
Cc1cc(C)cc(N2C(=O)NC(=O)/C(=C\c3ccc([N+](=O)[O-])o3)C2=O)c1	none
CC1=C(C(N)=O)C(c2ccc(Cl)cc2)n2nc(-c3ccc(F)cc3)nc2N1 (configuration not stated)	none
NC(=O)c1ccccc1Nc1cc(NC(=O)Cc2ccc(CN3CCOCC3)cc2)ncc1Cl	TEAD-YAP inh 99.3
CCn1c2ccccc2c2cc(CN3CCCN(C)CC3)ccc21	none
Cc1cc(NCc2cccc(C(F)(F)F)c2)nc(N2CCCC2CO)n1 (configuration not stated)	TEAD-YAP inh 42
O=C(COc1ccccc1)n1c2ccccc2c2ccccc21	none
CC(C)N(CCNc1nc(Nc2ccnn2C)nc2c1ncn2-c1ccsc1)C(C)C	TEAD-YAP inh 35.3
COc1ccc2nc(NC(=O)c3nn(C)cc3C)sc2c1	FBW7 act 3.6
O=C(Nc1ccc2nc3n(c(=O)c2c1)CCCCC3)C(=O)N1CCN(c2ccccn2)CC1	none
Nc1c(C(=O)N2CCOCC2)sc2nc3c(cc12)CCCCC3	TEAD-YAP inh 87
COc1cccc(Cn2c(NCCO)nc3c2c(=O)n(C)c(=O)n3C)c1	TEAD-YAP inh 39.5
COCc1cc(CN(C)C2CCCCC2)c(O)c2ncccc12	TEAD-YAP inh 74, MITF inh 67
COc1cccc(N2C(=O)/C(=C/c3ccc([N+](=O)[O-])o3)C(=O)NC2=S)c1	MITF inh 71
COc1ccc(/C=N/NC(=O)c2cn(C)c3ccccc23)cc1O	TEAD-YAP inh 33
COCCNC(=O)c1ccc2c(c1)nc(C)n2-c1ccc(Br)cc1	none
COCCCn1c(SCC(=O)Nc2ccc(NC(C)=O)cc2)nnc1-c1ccncc1	none
COc1ccccc1CC(=O)Nc1cc(OC)c(OC)cc1C(=O)O	none
CCOC(=O)c1ccc(Nc2cc(C)nc3c(C)cc(C)cc23)cc1	TEAD-YAP inh 47
Cc1nc(NCc2ccc(F)cc2)c2c(C)c(C)sc2n1	TEAD-YAP inh 35
CC(NC(=O)c1ccc(N(Cc2ccccc2)S(C)(=O)=O)cc1)c1ccccc1 (configuration not stated)	none
CCCOCCOC(=O)c1[nH]c2c(c1C)C(=O)CC(c1ccccc1)C2 (configuration not stated)	TEAD-YAP inh 43
OC1CCC(Nc2nc(NCc3ccccc3)c3ncn(-c4ccsc4)c3n2)CC1 (configuration not stated)	none
O=C(COc1ccc(Cl)cc1)Nc1cccc(NC(=O)c2ccco2)c1	TEAD-YAP inh 47
O=C(NCc1cccnc1)c1cnc(N2CCN(c3ccccn3)CC2)c2ccccc12	TEAD-YAP inh 38.7
O=C(c1ccccc1)c1ccccc1-n1cccc1	none
CCN(CC)c1ccc(/C=N/NC(=O)c2nonc2N)cc1	TEAD-YAP inh 46
CCCOC(=O)c1ccc(N=Cc2cccc(OC)c2O)cc1	none
O=C(CSc1nnnn1C1CCCCC1)Nc1nc(-c2ccc(F)cc2)cs1	none
COc1cccc(-c2cnc3ccc(NC4CCOCC4)nn23)c1	TEAD-YAP inh 57
O=C(O)c1cccc(NC(=O)c2ccc(Oc3ccccc3)cc2)c1	TEAD-YAP inh 93
COC(=O)c1c(C)oc2ccc(N(C(=O)c3ccc([N+](=O)[O-])cc3)S(=O)(=O)c3ccc(C)cc3)cc12	TEAD-YAP inh 58.5
O=C(NN1C(=O)C2C3C=CC(C3)C2C1=O)c1ccncc1 (configuration not stated)	none
Cc1nnc(NC(=O)Cn2c3c(c4ccccc42)CCC3)s1	none
Cc1ccc2nc(C)c(C(=O)N3CCCC3)n2c1	none
CCCc1sc2[nH]c(=S)n(-c3ccccc3)c(=O)c2c1C	none
Cc1ccc(CC(=O)N2CC(=O)Nc3ccccc32)cc1	TEAD-YAP inh 45
O=C(NC1CCCCC1)c1ccc2c(c1)OCO2	none
COc1cc(/C=C(\C#N)c2nnc3n2CCCCC3)ccc1OC(C)=O	none
c1ccc(-c2noc(-c3ccncc3)n2)nc1	none
CCN(C(C)=O)c1nnc(-c2ccc(C)cc2)s1	TEAD-YAP inh 47
OCC1CCCN1c1nc(NCc2nc3ccccc3[nH]2)c2ncn(-c3ccccc3)c2n1 (configuration not stated)	TEAD-YAP inh 48

Screens (PubChem BioAssay)
